Measurements published in PubChem BioAssay.
Unmarked numbers belong to inactive results. The rule behind the calls is not given here.

Each molecule was assayed on Aerobactin synthetase IucA (Klebsiella pneumoniae hvKP1) (assay: IucA enzyme inhibition, primary screen, biochemical, Spectrum library (AID 1346200;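 note: 100% = wells without compound and 0% = wells lacking enzyme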)). Settings: malachite green pyrophosphate, A620, at 8 µM, stronger effect = lower value.
`CC1(C)Oc2ccc3ccc(=O)oc3c2CC1O` (stereo not given) gave an activity remaining of 88.1%.
`Cc1ccccc1OCC(O)CO` (stereo not given) was tested, and the activity remaining was 95.2%.
`Cc1cc(O)c(C=O)c2c1C(=O)Oc1c(COC(=O)/C=C/C(=O)O)c(O)c(C(=O)O)c(C)c1O2` was tested, and the activity remaining was 93.9%.
`CCOC(=O)c1ccc(O)cc1` was tested, and the activity remaining was 114%.
Work on `C=C1CCC(C2CC(=O)OC2=O)C(=O)CCC2C1CC2(C)C` (stereo not given) yielded an activity remaining of 111%.
With `CCCCCCCCNC(C)C(O)c1ccc(SC(C)C)cc1` (stereo not given) the activity remaining was 114%.
With `c1coc(CNc2ncnc3nc[nH]c23)c1` the activity remaining was 116%.
In the case of `CC(=O)O[C@H]1C[C@@H](OC(C)=O)C(C)(C)C2C[C@@H](OC(C)=O)[C@]3(C)C(CC[C@@]4(C)[C@H](c5ccoc5)OC(=O)[C@H]5O[C@]543)[C@]21C` (stereo not given in full), the activity remaining is reported as 103%.
Work on `CC(C)[C@@H]1CC[C@@H](C)C[C@H]1OC(=O)c1ccccc1` yielded an activity remaining of 120%.
`Cc1c(Nc2ncccc2C(=O)O)cccc1C(F)(F)F` was tested, and the activity remaining was 117%.
`COc1cc2nc(N(C)CCCNC(=O)C3CCCO3)nc(N)c2cc1OC` (stereo not given) was tested, and the activity remaining was 120%.
`Cc1ccc(C)c(OCCCC(C)(C)C(=O)O)c1` gave an activity remaining of 116%.
For `O=C(CCCCCCCCCCCCC1CCCC1)Nc1ccc(S(=O)(=O)c2ccc(NC(=O)CCCCCCCCCCCCC3CCCC3)cc2)cc1`, the activity remaining was 94.8%.
With `COC1=CC(=O)C(C(=O)c2ccccc2)=CC1=O` the activity remaining was 93.6%.
Work on `CC(C)(C)NCC(O)COc1cccc2c1CCCC2=O` (stereo not given) yielded an activity remaining of 91.1%.
For `O=C(O)c1cn(C2CC2)c2cc(N3CCNCC3)c(F)cc2c1=O`, the activity remaining was 77.6%.
Work on `COc1cc(O)c(C(=O)c2ccccc2)cc1O` yielded an activity remaining of 107%.
Work on `CC(C)CCCC(C)C1CCC2C3CC[C@H]4C[C@@H](O)CC[C@]4(C)C3CC[C@]12C` (stereo not given in full) yielded an activity remaining of 109%.
Work on `CCOC(=O)c1c(C)cc(O)cc1O` yielded an activity remaining of 119%.
In the case of `Cc1cc2nc3c(=O)[nH]c(=O)nc-3n(CC(O)C(O)C(O)CO)c2cc1C` (stereo not given), the activity remaining is reported as 106%.
With `CC[C@H]1OC(=O)[C@H](C)[C@@H](O[C@H]2C[C@@](C)(OC)[C@@H](O)[C@H](C)O2)[C@H](C)[C@@H](O[C@@H]2O[C@H](C)C[C@H](N(C)C)[C@H]2O)[C@](C)(O)C[C@@H](C)/C(=N\OCOCCOC)[C@H](C)[C@@H](O)[C@]1(C)O` the activity remaining was 118%.
With `COc1ccc(CN(CCN(C)C)c2ncccn2)cc1` the activity remaining was 120%.
`COC(=O)c1c(C)cc(O)cc1O` was tested, and the activity remaining was 89.5%.
`CC1(C)O[C@@H]2CC3C4C[C@H](F)C5=CC(=O)CC[C@]5(C)C4[C@@H](O)C[C@]3(C)[C@]2(C(=O)CO)O1` (stereo not given in full) showed an activity remaining of 118%.
For `O=c1cc(-c2ccc(O)cc2)oc2cc(O)ccc12`, the activity remaining was 102%.
Work on `Oc1c(I)cc(I)c2cccnc12` yielded an activity remaining of 102%.
`CC(=O)N[C@@H](Cc1c[nH]c2ccccc12)C(N)=O` showed an activity remaining of 122%.
`CCN(CC)C(C)CN1c2ccccc2Sc2ccccc21` (stereo not given) gave an activity remaining of 109%.
`CCC(=O)O[C@H](CC(=O)O)C[N+](C)(C)C` showed an activity remaining of 107%.
`CN1CCCC(n2nc(Cc3ccc(Cl)cc3)c3ccccc3c2=O)CC1` (stereo not given) showed an activity remaining of 106%.
`COc1cc(OC)c2c(c1Cl)OC1(C2=O)C(O)=CC(=O)CC1C` (stereo not given) showed an activity remaining of 107%.
`CCN(CC)CCOC(=O)C(c1ccccc1)C1CCCCC1` (stereo not given) gave an activity remaining of 111%.
Molecule `CCCCC(=O)N(Cc1ccc(-c2ccccc2-c2nn[nH]n2)cc1)[C@H](C(=O)O)C(C)C` has an activity remaining of 121%.
Molecule `C=C1C2CC[C@@]3(C)[C@H](c4ccoc4)OC(=O)C[C@]13O[C@H]1CC(O)C(C)(C)C(CC(=O)OC)[C@@]21C` (stereo not given in full) has an activity remaining of 86.1%.
`COc1cc2c(cc1-c1coc3c4c(c(OC)cc3c1=O)OC(C)(C)C=C4)OCO2` gave an activity remaining of 110%.
For `Nc1ccc(S(=O)(=O)Nc2nccs2)cc1`, the activity remaining was 101%.
Molecule `CCCCOc1ccc(OCCCN2CCOCC2)cc1` has an activity remaining of 104%.
With `CCN1CCN(C(=O)NC(C(=O)NC2C(=O)N3C(C(=O)O)=C(CSc4nnnn4C)CSC23)c2ccc(O)cc2)C(=O)C1=O` (stereo not given) the activity remaining was 125%.
`O=C(O)C1CC(C2CCCCN2)CN2CCCCC12` (stereo not given) was tested, and the activity remaining was 115%.
With `CCCC(=O)Nc1ncnc2c1ncn2C1O[C@@H]2COP(=O)(O)O[C@H]2[C@H]1OC(=O)CCC` (stereo not given in full) the activity remaining was 107%.
